# Source: the supplement of paper PMC8728848
# Many of the other results were omitted from the sample, so the strongest signals are more common in it than they were.
# B1: PhoSpL (Pholiota squarrosa) (peptide)
# chain: APVPVTKLVCDGDTYKCTAYLDFGDGRWVAQWDTNVFHTG
# Tests used:
# Assay in all cases: glycan array binding signal (z-score within array); higher = stronger binding
# Conditions in all cases: glycan notation: IUPAC condensed, linker removed
# [1] = target: Fuc(a1-2)Gal(b1-4)GlcNAc(b1-6)GalNAc
# Summary of the method: (§1)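 Negative Z-scores can be read as non-binding. The Z-score is calculated within each array and then averaged across arrays of one protein sequence at different concentrations or buffers and across linkers. Arrays, 3228 in all, were curated from the Consortium for Functional Glycomics database and kept only where the protein sequence was available.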
# [2] = target: Fuc(a1-2)[Gal(a1-4)]Gal(b1-4)GlcNAc
# Summary of the method: as §1
# [3] = target: Fuc(a1-2)[GalNAc(a1-3)]Gal
# Summary of the method: as §1
# [4] = target: Fuc(a1-2)[GalNAc(a1-3)]Gal(b1-4)GlcNAc(b1-2)Man
# Summary of the method: as §1
# [5] = target: Fuc(a1-3)GlcNAc
# Summary of the method: as §1
# [6] = target: Fuc(a1-3)[Gal(b1-4)]GlcNAc(b1-2)Man
# Summary of the method: as §1
# [7] = target: Fuc(a1-3)[Gal(b1-4)]GlcNAc(b1-3)Gal(b1-4)[Fuc(a1-3)]GlcNAc(b1-3)Gal(b1-4)[Fuc(a1-3)]GlcNAc
# Summary of the method: as §1
# [8] = target: Gal(a1-2)Gal
# Summary of the method: as §1
# [9] = target: Gal(a1-3)Gal(b1-4)Glc
# Summary of the method: as §1
# [10] = target: Gal(b1-3)GlcNAc(b1-2)Man(a1-3)[Gal(b1-3)GlcNAc(b1-2)Man(a1-6)]Man(b1-4)GlcNAc(b1-4)[Fuc(a1-6)]GlcNAc
# Summary of the method: as §1
# [11] = target: Gal(b1-3)[Fuc(a1-4)]GlcNAc(b1-3)Gal(b1-4)[Fuc(a1-3)]GlcNAc
# Summary of the method: as §1
# [12] = target: Gal(b1-4)GlcNAc(b1-2)Man(a1-3)[Gal(b1-4)GlcNAc(b1-2)Man(a1-6)]Man(b1-4)GlcNAc(b1-4)[Fuc(a1-6)]GlcNAc
# Summary of the method: as §1
# [13] = target: Gal(b1-4)GlcNAc(b1-2)[Gal(b1-4)GlcNAc(b1-6)]Man(a1-6)[Gal(b1-4)GlcNAc(b1-2)Man(a1-3)]Man(b1-4)GlcNAc(b1-4)[Fuc(a1-6)]GlcNAc
# Summary of the method: as §1
# [14] = target: Gal(b1-4)GlcNAc(b1-3)Gal(b1-3)GlcNAc
# Summary of the method: as §1
# [15] = target: Gal(b1-4)GlcNAc(b1-3)Gal(b1-4)GlcNAc(b1-2)Man(a1-3)[Gal(b1-4)GlcNAc(b1-3)Gal(b1-4)GlcNAc(b1-2)Man(a1-6)]Man(b1-4)GlcNAc(b1-4)[Fuc(a1-6)]GlcNAc
# Summary of the method: as §1
# [16] = target: Gal(b1-4)GlcNAc(b1-3)Gal(b1-4)GlcNAc(b1-3)Gal(b1-4)GlcNAc
# Summary of the method: as §1
# [17] = target: Gal(b1-4)GlcNAc(b1-3)Gal(b1-4)GlcNAc(b1-3)Gal(b1-4)GlcNAc(b1-3)Gal(b1-4)GlcNAc(b1-3)Gal(b1-4)GlcNAc(b1-2)Man(a1-3)[Gal(b1-4)GlcNAc(b1-3)Gal(b1-4)GlcNAc(b1-3)Gal(b1-4)GlcNAc(b1-3)Gal(b1-4)GlcNAc(b1-3)Gal(b1-4)GlcNAc(b1-2)Man(a1-6)]Man(b1-4)GlcNAc(b1-4)[Fuc(a1-6)]GlcNAc
# Summary of the method: as §1
# [18] = target: Gal(b1-4)GlcNAc(b1-3)GalNAc
# Summary of the method: as §1
# [19] = target: Gal(b1-4)GlcNAc6P
# Summary of the method: as §1
# [20] = target: GalNAc(a1-3)GalNAc(b1-3)Gal(a1-4)Gal(b1-4)GlcNAc
# Summary of the method: as §1
# [21] = target: GalNAc(b1-3)Gal(a1-4)Gal(b1-4)GlcNAc
# Summary of the method: as §1
# [22] = target: GalNAc(b1-4)GlcNAc(b1-2)Man(a1-3)[GalNAc(b1-4)GlcNAc(b1-2)Man(a1-6)]Man(b1-4)GlcNAc(b1-4)GlcNAc
# Summary of the method: as §1
# [23] = target: GlcA3S(b1-3)Gal(b1-4)GlcNAc(b1-2)Man
# Summary of the method: as §1
# [24] = target: GlcNAc(a1-4)Gal(b1-3)GlcNAc
# Summary of the method: as §1
# [25] = target: GlcNAc(b1-2)Man(a1-3)[GlcNAc(b1-2)Man(a1-6)]Man(b1-4)GlcNAc(b1-4)GlcNAc
# Summary of the method: as §1
# [26] = target: GlcNAc(b1-2)Man(a1-3)[GlcNAc(b1-2)Man(a1-6)]Man(b1-4)GlcNAc(b1-4)[Fuc(a1-6)]GlcNAc
# Summary of the method: as §1
# [27] = target: GlcNAc(b1-2)[GlcNAc(b1-4)]Man(a1-3)[GlcNAc(b1-4)][GlcNAc(b1-2)Man(a1-6)]Man(b1-4)GlcNAc(b1-4)GlcNAc
# Summary of the method: as §1
# [28] = target: GlcNAc(b1-2)[GlcNAc(b1-6)]Man(a1-6)[GlcNAc(b1-2)Man(a1-3)]Man(b1-4)GlcNAc(b1-4)[Fuc(a1-6)]GlcNAc
# Summary of the method: as §1
# [29] = target: GlcNAc(b1-3)Gal(b1-4)GlcNAc(b1-2)Man(a1-3)[GlcNAc(b1-3)Gal(b1-4)GlcNAc(b1-2)Man(a1-6)]Man(b1-4)GlcNAc(b1-4)[Fuc(a1-6)]GlcNAc
# Summary of the method: as §1
# [30] = target: GlcNAc(b1-3)Gal(b1-4)GlcNAc(b1-3)Gal(b1-4)GlcNAc(b1-2)Man(a1-3)[GlcNAc(b1-3)Gal(b1-4)GlcNAc(b1-3)Gal(b1-4)GlcNAc(b1-2)Man(a1-6)]Man(b1-4)GlcNAc(b1-4)[Fuc(a1-6)]GlcNAc
# Summary of the method: as §1
# [31] = target: Man(a1-3)[Man(a1-6)]Man(b1-4)GlcNAc(b1-4)[Fuc(a1-6)]GlcNAc
# Summary of the method: as §1
# [32] = target: MurNAc(b1-4)GlcNAc
# Summary of the method: as §1
# [33] = target: Neu5Ac(a2-3)Gal(b1-3)GalNAc(b1-4)[Neu5Ac(a2-3)]Gal(b1-4)Glc
# Summary of the method: as §1
# [34] = target: Neu5Ac(a2-3)Gal(b1-3)GlcNAc(b1-2)Man(a1-3)[GlcNAc(b1-4)][Neu5Ac(a2-3)Gal(b1-3)GlcNAc(b1-2)Man(a1-6)]Man(b1-4)GlcNAc(b1-4)GlcNAc
# Summary of the method: as §1
# [35] = target: Neu5Ac(a2-3)Gal(b1-3)[Fuc(a1-4)]GlcNAc(b1-3)Gal(b1-3)[Fuc(a1-4)]GlcNAc
# Summary of the method: as §1
# [36] = target: Neu5Ac(a2-3)Gal(b1-4)GlcNAc(b1-3)Gal(b1-4)GlcNAc(b1-3)GalNAc
# Summary of the method: as §1
# [37] = target: Neu5Ac(a2-3)Gal(b1-4)GlcNAc(b1-3)Gal(b1-4)GlcNAc(b1-3)[Neu5Ac(a2-3)Gal(b1-4)GlcNAc(b1-3)Gal(b1-4)GlcNAc(b1-6)]GalNAc
# Summary of the method: as §1
# [38] = target: Neu5Ac(a2-3)Gal(b1-4)GlcNAc(b1-6)GalNAc
# Summary of the method: as §1
# [39] = target: Neu5Ac(a2-3)Gal(b1-4)GlcNAc(b1-6)[Gal(b1-3)]GalNAc
# Summary of the method: as §1
# [40] = target: Neu5Ac(a2-3)Gal(b1-4)GlcNAc(b1-6)[Neu5Ac(a2-3)Gal(b1-3)]GalNAc
# Summary of the method: as §1
# [41] = target: Neu5Ac(a2-3)Gal(b1-4)GlcNAc6S
# Summary of the method: as §1
# [42] = target: Neu5Ac(a2-6)Gal(b1-4)GlcNAc(b1-2)Man(a1-3)[Neu5Ac(a2-6)Gal(b1-4)GlcNAc(b1-2)Man(a1-6)]Man(b1-4)GlcNAc(b1-4)[Fuc(a1-6)]GlcNAc
# Summary of the method: as §1
# [43] = target: Neu5Ac(a2-6)Gal(b1-4)GlcNAc(b1-3)Gal(b1-3)GlcNAc
# Summary of the method: as §1
# [44] = target: Neu5Ac(a2-8)Neu5Ac(a2-3)Gal(b1-4)Glc
# Summary of the method: as §1
# [45] = target: Neu5Ac(a2-8)Neu5Ac(a2-3)[GalNAc(b1-4)]Gal(b1-4)Glc
# Summary of the method: as §1
# [46] = target: Neu5Gc(b2-6)Gal(b1-4)GlcNAc
# Summary of the method: as §1
binder,measurement,setting,value
B1,glycan array binding signal (z-score),[1],-0.46
same,glycan array binding signal (z-score),[2],0.637
same,glycan array binding signal (z-score),[3],-0.032
same,glycan array binding signal (z-score),[4],0.067
same,glycan array binding signal (z-score),[5],-0.427
same,glycan array binding signal (z-score),[6],-0.336
same,glycan array binding signal (z-score),[7],-0.179
same,glycan array binding signal (z-score),[8],-0.168
same,glycan array binding signal (z-score),[9],0.101
same,glycan array binding signal (z-score),[10],6.05
same,glycan array binding signal (z-score),[11],-0.256
same,glycan array binding signal (z-score),[12],13.4
same,glycan array binding signal (z-score),[13],8.42
same,glycan array binding signal (z-score),[14],0.027
same,glycan array binding signal (z-score),[15],1.94
same,glycan array binding signal (z-score),[16],-0.517
same,glycan array binding signal (z-score),[17],0.488
same,glycan array binding signal (z-score),[18],-0.135
same,glycan array binding signal (z-score),[19],-0.747
same,glycan array binding signal (z-score),[20],0.539
same,glycan array binding signal (z-score),[21],0.249
same,glycan array binding signal (z-score),[22],1.41
same,glycan array binding signal (z-score),[23],-0.16
same,glycan array binding signal (z-score),[24],-0.307
same,glycan array binding signal (z-score),[25],-0.238
same,glycan array binding signal (z-score),[26],4.77
same,glycan array binding signal (z-score),[27],-0.113
same,glycan array binding signal (z-score),[28],4.35
same,glycan array binding signal (z-score),[29],2.47
same,glycan array binding signal (z-score),[30],1.44
same,glycan array binding signal (z-score),[31],6.32
same,glycan array binding signal (z-score),[32],-0.337
same,glycan array binding signal (z-score),[33],0.143
same,glycan array binding signal (z-score),[34],-0.151
same,glycan array binding signal (z-score),[35],-0.57
same,glycan array binding signal (z-score),[36],0.1
same,glycan array binding signal (z-score),[37],-0.169
same,glycan array binding signal (z-score),[38],-0.386
same,glycan array binding signal (z-score),[39],0.254
same,glycan array binding signal (z-score),[40],-0.322
same,glycan array binding signal (z-score),[41],0.087
same,glycan array binding signal (z-score),[42],4.01
same,glycan array binding signal (z-score),[43],-0.422
same,glycan array binding signal (z-score),[44],-0.197
same,glycan array binding signal (z-score),[45],-0.373
same,glycan array binding signal (z-score),[46],0.132
